# Screening data deposited in PubChem by National Center for Advancing Translational Sciences (NCATS).
# HCMV inh: qHTS Assay for inhibitors of the human cytomegalovirus (HCMV) | HFF cells, HCMV-luciferase reporter, 72 h; stronger effect = lower value | activity change, negative = inhibition, % at 57.5 µM | 410,000 compounds, 4.5% hits | AID 1259415, 2018; in the data active = activity change below about -60%; inconclusive = no clear call, values can overlap the other calls; inactive = above about -39%
#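 Steps: HFFs plated, 16 h 37C; compounds added; HCMV-luciferase added to MOI 1 PFU/cell; 72 h 37C; OneGlo reagent, 5 min room temperature; luminescence read, normalized to controls.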
# CHX counter: Cycloheximide Counterscreen for Small Molecule Inhibitors of Shiga Toxin; cell reporter, cycloheximide protein synthesis inhibition counterscreen; max response, %; 300,000 compounds, 12% hits; AID 2314, 2010; in the data active = max response mostly above about 13%, no sharp cut-off; inactive = mostly below about 14%; also: read at 38.3 µM for the half of the compounds with a filed dose
# Pf growth 48h: Primary qHTS for delayed death inhibitors of the malarial parasite plastid, 48 hour incubation; P. falciparum luciferase growth in erythrocytes, 48 h; Potency, µM (titrated, usually from 28.7 µM), hits mostly inhibitors; 310,000 compounds, 5.9% hits
#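 First compound was added to culture medium, then infected red cells at 0.1% parasitemia and 2% hematocrit (final). After incubation at 37 C under 5% CO2, luciferase detection reagent was dispensed and light output recorded.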
# Pf growth 96h: Primary qHTS for delayed death inhibitors of the malarial parasite plastid, 96 hour incubation | P. falciparum luciferase reporter growth, 96 h | Potency, µM (doses to about 28.7 µM), usual class: inhibitors | 320,000 compounds, 6.9% hits | AID 504834, 2011
#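 Delayed-death screen, second-generation endpoint: infected erythrocytes, 2% hematocrit, 0.05% parasitemia final; 96 hours at 37 C, 5% CO2; luciferase detection reagent; luminescence decrease equals reduced growth.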
# Shiga inhibitor: A qHTS for Small Molecule Inhibitors of Shiga Toxin | 290,000 compounds, 9.2% hits | inhibition, % at 38.7 µM | AID 2315, 2010 | Vero cells, Shiga toxin protein synthesis inhibition reporter; in the data active = inhibition mostly above about 28%, no sharp cut-off; inactive = mostly below about 43%
# Numbers stand for hits; . = inactive; ? = inconclusive; / = not tested or not shown; [ ] = another dose, or the depositor's remark. Shown are actives, neighbours in structure and some others; about 20% of the full set was active somewhere. Unless noted, calls follow the shape of the dose curve; as a rule, active = well fitted inhibition curve with a large enough effect; inconclusive = small, poorly fitted or top-dose-only effect, or another doubt; inactive = no such curve, though single readings can be large or run the other way.
SMILES,HCMV inh,CHX counter,Pf growth 48h,Pf growth 96h,Shiga inhibitor
Cc1ccc(C(=O)N2CCN(c3cccc(Cl)c3)CC2)cc1-n1c(C)nc2cccnc21,.,/,/,/,/
Cc1ccc(C)c(Cn2nnc3c(=O)[nH]c(C4CCCN(C(=O)c5ccco5)C4)nc32)c1 (stereo not given),.,.,?,.,.
CCC(C)NC(=O)c1ccccc1NC(=O)c1ccc(CSc2ccccc2)cc1 (stereo not given),.,.,12µM,.,.
Cn1c(=NC(=O)c2ccc(S(=O)(=O)N3CCCC3)cc2)sc2cc(F)ccc21,.,/,/,/,/
CCN(CC)c1nc(N)c2c(N)nc(OC)cc2c1C#N,.,/,/,/,/
O=C(Cc1ccc(Cl)c(Cl)c1)NNC(=S)NCC1CCCO1 (stereo not given),.,.,.,?,.
Clc1ccccc1/C=N/Nc1cc(N2CCOCC2)ncn1,.,.,.,8.3µM,.
COc1ccc(OC)c(NC(=O)c2cc3oc4ccccc4c3cc2O)c1,.,.,4.1µM,?,.
CC(=O)Nc1ccc(C(=O)CSc2ncn(-c3ccccc3)n2)cc1,.,23,.,13µM,.
CCN(CC)c1ccc(S(=O)(=O)N2CCOCC2)cc1NC(=O)COC(=O)c1cccnc1SC,.,/,?,.,/
Cn1c(COc2ccccc2)nc2ccccc21,.,32,.,.,67
O=C(NCc1cccnc1)c1ccc(COc2ccc3c(c2)CCC3)o1,.,.,?,/,.
COc1cc(N/N=C/c2ccc(N(C)C)cc2)ncn1,.,45,.,?,97
CCC(=O)N1N=C(c2ccc(NS(C)(=O)=O)cc2)CC1c1ccc(N(C)C)cc1 (stereo not given),.,29.9,.,.,72.3
O=C(Nc1ccccc1)Nc1cccc(NC(=O)Nc2ccccc2)c1F,.,17.7,.,.,.
COc1ccccc1C(CNC(=O)c1ccc(NS(=O)(=O)c2ccc3c(c2)OCCO3)cc1)N(C)C (stereo not given),.,/,?,12µM,/
Cc1ccc(CSc2cc(C)[nH]c(=O)n2)cc1,.,.,.,.,25.5
CC1Cc2cc(-c3csc(NC(=O)Cc4cccs4)n3)ccc2N1S(C)(=O)=O (stereo not given),-100,.,13µM,?,.
O=C(NCCc1ccccc1)c1ccccc1NS(=O)(=O)N1CCCC1,.,33.3,.,/,42.6
CC(=O)c1ccc(NC(=O)c2cc3sccc3n2Cc2ccc(Cl)cc2)cc1,.,/,/,/,/
CNC(=S)N(CCc1ccc(OC)c(OC)c1)C1CC(=O)N(c2ccccc2)C1=O (stereo not given),/,.,?,.,.
CNC(=S)Nc1cccc2[nH]ncc12,.,.,.,.,.
CC(=O)N1C(c2ccccc2)CC(=O)OC1c1ccc2c(c1)OCO2 (stereo not given),.,.,.,/,.
CCOc1cccc2sc(N(CCCN(C)C)C(=O)c3ccc(S(=O)(=O)N(C)c4ccccc4)cc3)nc12,.,.,?,?,.
COc1ccccc1NC(=O)c1cccc(S(=O)(=O)N2CCCCCC2)c1,.,/,/,/,/
SMILES,HCMV inh,CHX counter,Pf growth 48h,Pf growth 96h,Shiga inhibitor
CC(C)(C)N1CC(C(=O)Nc2cccc(Cl)c2Cl)CC1=O (stereo not given),.,.,.,.,.
CCOC(=O)CCNC(=O)N1CCCC(N2CCN(c3ccc(OC)cc3)CC2)C1 (stereo not given),.,.,.,2.94µM,/
CCOc1ccc(C(=O)N2CCC3(CC2)NCCc2[nH]cnc23)cc1,.,.,?,.,.
NC(=O)Cn1c(=O)n(C2CCCCC2)c(=O)c2c3c(sc21)CCCCC3,.,.,?,2.3µM,.
COC(=O)[C@@H]1CC[C@H](C)[C@@H](c2ccc(C)cc2)N1C(=O)c1ccc(/C=N/O[C@@H](C)c2cn([C@H](CO)Cc3ccccc3)nn2)cc1,/,.,3.7µM,4.7µM,.
NC(=O)c1ccccc1NC(=O)CS(=O)(=O)Cc1ccccc1,.,.,.,9.3µM,.
Clc1cccc(CNc2nnnn2-c2ccccc2)c1,-84,.,?,15µM,.
CCSc1ccccc1C(=O)N1CCN(c2ccccc2F)CC1,-103.1,.,?,.,.
Cc1noc(C)c1S(=O)(=O)Nc1ccc2c(c1)C(=O)N([C@@H](C)CO)C[C@H](C)[C@@H](CN(C)Cc1ccc(C(F)(F)F)cc1)OCCCC[C@H](C)O2,.,/,/,/,/
CCCCC(=O)Nc1nnc(-c2ccc(OC)cc2)s1,.,.,.,.,35
COc1ccc2c(c1)C(C)=CC(C)(C)N2C(=O)C(C)N1C(=O)c2ccccc2C1=O (stereo not given),/,.,.,/,.
COc1ccc(-c2ccc3c(c2)S(=O)(=O)c2cccc(C(=O)NCCOc4ccccc4Cl)c2C3=O)cc1OC,-98,/,/,/,/
N/C(=N\N=C\c1ccc2c(c1)OCO2)c1nonc1N,.,45.0,.,.,74.7
O=C(Cc1n[nH]c(=O)c2ccccc12)Nc1cccc(S(=O)(=O)N2CCCC2)c1,.,.,?,?,.
Cc1cc(NS(=O)(=O)c2ccc(NC(=O)c3ccccc3F)cc2)nc(C)n1,.,/,/,/,/
CC(=O)Nc1cccc(-c2ccnc3c2CC(C)(C(=O)NCCc2ccccc2)O3)c1 (stereo not given),-88.2,/,/,/,/
O=C(C=Cc1ccccc1)Nc1ccccc1,.,/,/,/,/
Cc1ccc(CN(Cc2cccn2-c2nnc(N3CCCC3=O)s2)C(=O)Nc2cc(C)cc(C)c2)cc1,.,/,/,/,/
COc1ccc(C(=O)Nc2ccc(NC(=O)c3ccco3)c(Cl)c2)cc1OC,.,.,.,.,.
O=C(Nc1cccc(NC(=O)c2cccs2)c1)c1ccc([N+](=O)[O-])o1,-92.3,13.5,11.7µM,3.29µM,.
COc1ccc(C(=O)Nc2cccc(S(=O)(=O)NC3=NCCCCC3)c2)cc1,.,/,?,?,/
Nc1cc(Cl)ccc1N1CCCCCC1,.,.,2.62µM,.[5.75 µM],.
O=C(CCc1nnc(CCc2ccccc2)o1)N1CCCC1c1nccs1 (stereo not given),.,16,.,13µM,.
CCCn1c(=O)c2ccccc2n2c(SCc3nnc(-c4ccccc4Br)o3)nnc12,.,.,.,/,.
COc1ccc(NC(=O)CSc2nnc(Cc3ccc(C)cc3)c(=O)n2N)cc1,.,/,.,?,/
Cc1ccc(S(=O)(=O)N/N=C/c2ccc3nccnc3c2)cc1,?,.,.,.,.
Cc1ccc2nc(C(Cl)(Cl)Cl)nc(N/N=C/c3ccc([N+](=O)[O-])cc3)c2c1,.,/,/,/,/
O=C1NCC(Nc2ccc(Cl)cc2)C(=O)N1 (stereo not given),.,/,/,/,/
N/C(=N\OC(=O)COc1ccc2ccccc2c1)c1cccnc1,.,24.3,.,.,52.5
